Several values for one entry are separate records, joined by “and”; a condition that tells them apart may be missing. Identical values can stand only once.
How the values were obtained:
Format in all cases: functional
[1] = target: Solute carrier family 2, facilitated glucose transporter member 1 (Homo sapiens) (UniProt P11166); experiment: ST_JUDE_LEISH: Cytotoxicity at 2uM final concentration against transgenic Leishmania Mexicana promastigotes LmGLUT1 that are glucose transport deficient and complemented with the human glucose transporter GLUT1. Activity is measured by DNA content using SYBR green in vitro
Sequence of Solute carrier family 2, facilitated glucose transporter member 1 (Homo sapiens) (P11166 whole entry): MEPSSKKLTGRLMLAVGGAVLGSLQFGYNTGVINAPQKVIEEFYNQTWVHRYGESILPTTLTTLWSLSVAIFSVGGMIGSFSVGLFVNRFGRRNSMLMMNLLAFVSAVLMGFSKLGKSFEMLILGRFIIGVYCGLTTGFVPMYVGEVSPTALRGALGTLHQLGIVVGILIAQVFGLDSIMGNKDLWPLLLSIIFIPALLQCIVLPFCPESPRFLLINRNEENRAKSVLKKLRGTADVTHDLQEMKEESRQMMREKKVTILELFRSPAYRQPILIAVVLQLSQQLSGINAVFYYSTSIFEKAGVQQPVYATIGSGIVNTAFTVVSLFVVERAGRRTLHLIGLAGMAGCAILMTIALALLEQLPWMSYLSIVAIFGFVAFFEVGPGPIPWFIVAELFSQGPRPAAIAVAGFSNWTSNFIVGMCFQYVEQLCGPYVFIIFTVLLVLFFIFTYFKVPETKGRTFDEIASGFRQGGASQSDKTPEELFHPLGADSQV

[2] = target: Hexose transporter 1 (Plasmodium falciparum) (UniProt O97467); experiment: ST_JUDE_LEISH: Cytotoxicity at 2uM final concentration against transgenic Leishmania Mexicana promastigotes LmPfHT that are glucose transport deficient and complemented with the Plasmodium falciparum hexose transporter. Activity is measured by DNA content using SYBR green in vitro
[3] = target: Glucose transporter (Leishmania mexicana) (UniProt O61059); experiment: ST_JUDE_LEISH: Cytotoxicity at 2uM final concentration against transgenic Leishmania Mexicana promastigotes LmGT2 that are glucose transport deficient and complemented with the L. Mexicana glucose transporter 2. Activity is measured by DNA content using SYBR green in vitro

| Structure (SMILES) | inhibition [1] | inhibition [2] | inhibition [3] |
| --- | --- | --- | --- |
| O=C(NC1CCC(CN2CCC(c3c[nH]c4ccccc34)CC2)CC1)c1cc(-c2cccc(Cl)c2)n(-c2ccc(Cl)cc2Cl)n1 (configuration not stated) | 1.34% | -0.46% | 0.47% |
| COC(=O)c1ccc(CC(C)NCC(O)c2cccc(C(F)(F)F)c2)c(OC)c1 (configuration not stated) | 6.43% | 5.12% | 5.25% |
| CNC(=O)c1ccc2[nH]cc(C3CCN(CC4CCC(NC(=O)/C=C/c5ccc(Cl)c(Cl)c5)CC4)CC3)c2c1 (configuration not stated) | 9.29% | 7.99% | 4.82% |
| O=C(NC1CCC(CN2CCC(c3c[nH]c4ccccc34)CC2)CC1)c1ccc(-c2cc(C(F)(F)F)ccc2Cl)o1 (configuration not stated) | 4% | 6.53% | 3.83% |
| O=C(C=Cc1ccc(-c2ccccc2)cc1)NC1CCC(CN2CCC(c3c[nH]c4ccccc34)CC2)CC1 (configuration not stated) | 6.41% and 5.7% | 7.57% and 7.18% | 6.53% and 3.78% |
| OC(CNC1CCCCCC1)c1ccc(Cl)c(Cl)c1 (configuration not stated) | -0.7% | 0.32% | -0.87% |
| O=C(/C=C/c1ccc(F)c(C(F)(F)F)c1)N1CCC(CN2CCC(c3c[nH]c4ccccc34)CC2)CC1 | 0.7% | 0.53% | 0.74% |
| CC[C@H]1CN2CC[C@@H]1C[C@H]2[C@H](O)c1cc(N2CCC(O)(c3ccc(Cl)cc3)CC2)nc2ccc(OC)cc12 | 6.73% | 1.34% | 2.62% |
| O=C(/C=C/c1ccc(Cl)cc1Cl)NC1CCC(CN2CCC(c3c[nH]c4ccccc34)CC2)CC1 (configuration not stated) | 10.9% | 13.1% | 9.99% |
| CC[C@H]1CN2CC[C@H]1C[C@H]2[C@H](O)c1cc(-c2ccc(F)cc2C)nc2ccc(OC)cc12 | 4.97% | 1.01% | 2.55% |
| COC(=O)c1ccc(CC(C)NCC(O)c2cc(Cl)c(N)c(Cl)c2)cc1 (configuration not stated) | 1.96% | 2.46% | 2.16% |
| CC(C)CNCc1cccc(-c2cccc(CN(C(=O)NC3CCCCC3)C3CCN(Cc4ccccc4)CC3)c2)c1 | 8.3% | 4.64% | 5.98% |
| COC(=O)c1ccc(C[C@@H](C)NC[C@H](O)c2cccc(C(F)(F)F)c2)cc1 | 3.2% | 4.43% | 0.45% |
| COc1ccc(CN2CCN(CCOC(c3ccccc3)c3ccc(Cl)cc3)CC2)c(O)c1 (configuration not stated) | 9.85% | 10.7% | 6.46% |
| CC(C)n1ncc2c(C(=O)Nc3ccc(C#N)c(Cl)c3)cc(C3CC3)nc21 | 2.24% | 1.01% | 3.4% |
| CN(C(=O)OCc1ccccc1)C1CCC(CCN2CCC3(CC2)C(=O)NCN3c2cccc(C(F)(F)F)c2)(c2ccccc2)CC1 (configuration not stated) | 2.48% | 1.12% | 2.55% |
| CSc1nccc(-c2ccc(S(=O)(=O)NC3CCC(CN4CCC(c5c[nH]c6ccccc56)CC4)CC3)s2)n1 (configuration not stated) | 2.14% and 2.23% | 0.65% and 1.79% | 2.7% and 0.3% |
| COCCNCc1cccc(-c2cccc(CN(C(=O)Nc3ccccc3)C3CCN(Cc4ccccc4)CC3)c2)c1 | 3.2% | 2.07% | 1.33% |
| CCOc1ccc(CN(CCc2ccc3c(c2)OCO3)Cc2cc(OC)ccc2O)cc1 | 4.49% | 4.01% | 6.07% |
| COc1cccc(C2(C)CCN(CCCCNC(=O)c3ccc(NC(=O)c4ccc(Cl)cc4)cc3)CC2)c1 | -1.81% | -1.78% | -3.4% |
| O=C(/C=C/c1cc([N+](=O)[O-])ccc1Cl)NC1CCC(CN2CCC(c3c[nH]c4ccccc34)CC2)CC1 (configuration not stated) | 2.1% | 1.69% | 2.13% |
| CN1CCN(c2ccc3[nH]c(-c4ccc5[nH]c(-c6ccc(O)cc6)nc5c4)nc3c2)CC1 | 4.92% | 5.09% | 2.92% |
| CC[C@H]1CN2CC[C@H]1C[C@H]2[C@H](O)c1cc(-c2ccc(C)cc2)nc2ccc(OC)cc12 | 1.44% | 0.47% | -0.1% |
| CC[C@H]1CN2CC[C@H]1C[C@H]2[C@H](O)c1cc(-c2cccc(Cl)c2)nc2ccc(OC)cc12 | 9.7% | 9.03% | 10.7% |
| COc1cc(CC(C)NCC(O)c2cccc(C(F)(F)F)c2)ccc1OCc1ccccc1 (configuration not stated) | 4.94% | 4.6% | 3.99% |

| Structure (SMILES) | inhibition [1] | inhibition [2] | inhibition [3] |
| --- | --- | --- | --- |
| O=S(=O)(NC1CCC(CN2CCC(c3c[nH]c4ccccc34)CC2)CC1)c1ccc(Cl)c(Cl)c1 (configuration not stated) | -2.62% | -1.92% | -2.55% |
| CC[C@H]1CN2CC[C@H]1C[C@H]2[C@H](O)c1cc(-c2ccc(F)cc2)nc2ccc(OC)cc12 | 0.09% | -0.06% | 1.25% |
| C/C=C1\CN2CC[C@H]1C[C@H]2[C@H](O)c1ccnc2ccc(OC)cc12 | 10% and 3.4% | 9.89% and 3.71% | 9.9% and 2.84% |
| O=C(CNC1CCCCC1)c1ccc(O)c(O)c1 | 75.2% | 87.1% | 77.4% |
| O=C(Nc1ccccc1Cl)NC1CCC(CN2CCC(c3c[nH]c4ccccc34)CC2)CC1 (configuration not stated) | 4.02% and 5.1% | 3.83% and 5.22% | -1.83% and 3.04% |
| Cn1nc(-c2ccc(S(=O)(=O)N3CCC(CN4CCC(c5c[nH]c6ccccc56)CC4)CC3)s2)cc1C(F)(F)F | 0.1% | 2.15% | -1.24% |
| Cc1nc(N)nc(N)c1-c1cccc(Cl)c1 | 3.73% | 4.7% | 1.38% |
| O=C(/C=C/c1ccc(C(F)(F)F)cc1)NC1CCC(CN2CCC(c3c[nH]c4ccccc34)CC2)CC1 (configuration not stated) | 5.55% and -0.04% | 5.47% and -0.38% | 0.63% and -2.05% |
| O=C(/C=C/c1ccc(O)cc1)NC1CCC(CN2CCC(c3c[nH]c4ccccc34)CC2)CC1 (configuration not stated) | -4.73% | -2.63% | -0.07% |
| CC(Cc1ccc(C2=CCNCC2)cc1)NCC(O)c1cccc(C(F)(F)F)c1 (configuration not stated) | -2.15% | -1.67% | -0.93% |
| COC(C(=O)OCCC1CCCN1C)(c1ccccc1)C1CCCCC1 (configuration not stated) | 11.6% | 10.5% | 10.5% |
| COC(C(=O)OCCC1CCCN1C)(c1ccccc1)c1ccccc1 (configuration not stated) | -0.93% | -0.75% | -4.58% |
| CN(C)CCCOc1ccc(CN2CCC(c3c[nH]c4ccc(NCC5CCCCC5)cc34)CC2)cc1 | 3.02% | 3.5% | 3.06% |
| CC(=O)C1(c2ccccc2)CCN(CCC2(c3ccc(Cl)c(Cl)c3)CN(C(=O)Nc3cccc(C(F)(F)F)c3)CCO2)CC1 (configuration not stated) | 7.51% | 4.19% | 3.14% |
| O=[N+]([O-])c1ccc(Oc2c(Cl)cc(S(=O)(=O)NC3CCC(CN4CCC(c5c[nH]c6ccccc56)CC4)CC3)cc2Cl)c(Cl)c1 (configuration not stated) | 2.41% | 0.39% | -1.14% |
| CC(Cc1ccc(CSC(C)C)cc1)NCC(O)c1cccc(Cl)c1 (configuration not stated) | 3.54% | 3.54% | 3.37% |
| CC[C@H]1CN2CC[C@@H]1C[C@H]2[C@H](O)c1ccnc2ccc(OC)cc12 | 0.79% | 0.55% | 3.26% |
| O=C(c1cc(C(=O)NCc2ccc(Cl)cc2)c(=O)n(Cc2ccc(Cl)cc2)c1)c1cc(F)ccc1O | 2.53% | 1.86% | 1.19% |
| Cc1[nH]c2c(C)cc(NS(C)(=O)=O)cc2c1C1CCN(CC2CCN(C(=O)/C=C/c3ccc(Cl)c(Cl)c3)CC2)CC1 | 1.48% | 3.63% | 4.65% |
| Cc1ccc2c(C3=CCN(CCCCC4(C)C(=O)Nc5c(F)cccc54)CC3)c(C)[nH]c2c1 (configuration not stated) | 2.71% | 1.48% | 1.63% |
| CC[C@H]1CN2CC[C@H]1C[C@H]2[C@H](O)c1cc(-c2ccc(SC)cc2)nc2ccc(OC)cc12 | 4.44% | 4.13% | 7.64% |
| CC(=O)Nc1ccc(CN2CCC(N(C)c3ccc(NC(=O)c4cccc(C)c4)cc3)CC2)cc1 | 8.7% | 10.9% | 9.57% |
| CC(=O)Nc1ccc(OCCN(CC(F)(F)F)c2ccc(C#N)cc2C(F)(F)F)cc1 | 2.13% | 2.71% | 0.98% |
| COc1ccc(CN2CCN(CCOC(c3ccc(F)cc3)c3ccc(F)cc3)CC2)c(O)c1 | 6.6% | 3.26% | 2.85% |

Source: ChEMBL document CHEMBL3433997, “St. Jude Leishmania screening dataset” (2016)
